Where “and” joins values, the source holds several entries; their conditions need not be identical. Identical values can stand only once. Inconclusive results are not listed. The source holds several records for some structures; these can differ, active in one and inactive in another. Calls of active or inactive are those of the source. Rule for the calls, unless noted: active = hit-call score of the fitted dose curve at least 0.9, where 1 is the maximum; inactive = score below 0.9.
Tests used:
[1] = read-out: Interleukin-8 (IL8), CXCL8 (gene 3576); experiment: BSK_3C_IL8: BioMAP Diversity Plus: 3C Assay for Interleukin-8 (IL8) Biomarker Activity (AID 2283020); details: primary human endothelial cells (HUVEC); actives raise or lower the signal
Outline: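 IL-8 was measured by ELISA in HUVEC cultures 24 h after chemical dosing, with gain or loss of signal fitted relative to DMSO. Parallel SRB total-protein staining tracked overt cytotoxicity.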

[2] = read-out: Monokine induced gamma interferon (MIG), CXCL9 (gene 4283); experiment: BSK_3C_MIG: BioMAP Diversity Plus: 3C Assay for Monokine induced gamma interferon (MIG) Biomarker Activity (AID 2283021); details: primary human endothelial cells (HUVEC); actives raise or lower the signal;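 for AC50: MIG protein level measured by immunoassay in the treated endothelial cultures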
Outline: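 ELISA measurement of MIG in human umbilical vein endothelial cells 24 h after treatment. Cytotoxicity tracked by SRB staining in parallel cultures; gain or loss of signal fitted relative to DMSO.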

[3] = BSK_3C_SRB: Viability Assessment in the BioMAP Diversity Plus: 3C Assay (AID 2283023); details: primary human endothelial cells (HUVEC);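 note: fitted both ways against DMSO so a hit may be signal rise or drop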
Outline: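 Cytotoxicity readout in parallel HUVEC 3C cultures: after 24 h compound exposure, cells fixed with 10% TCA, stained with 0.1% SRB and read at 560 nm. Gain or loss relative to DMSO fitted.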

[4] = read-out: Matrix Metallopeptidase 1 (MMP1), MMP1 (gene 4312); experiment: BSK_BE3C_MMP1: BioMAP Diversity Plus: BE3C Assay for Matrix Metallopeptidase 1 (MMP1) Biomarker Activity (AID 2283024); details: primary human bronchial epithelial cells; actives raise or lower the signal
Outline: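 ELISA measurement of MMP-1 after 24 h compound exposure of primary human bronchial epithelial cells. Changes in either direction fitted relative to DMSO; parallel SRB staining checked overt cytotoxicity.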

[5] = BSK_3C_Vis: BioMAP Diversity Plus: 3C Assay for Morphology Visualization (AID 2283025); details: primary human endothelial cells (HUVEC);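 note: fitted both ways so gain or loss versus DMSO counts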;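 for AC50: light microscopy image of cell morphology used as background control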
Outline: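 Light-microscopy visualization of HUVEC cultures at 24 h post-treatment, with DMSO as baseline for bidirectional fitting.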

[6] = read-out: Pselectin, SELP (gene 6403); experiment: BSK_4H_Pselectin: BioMAP Diversity Plus: 4H Assay for Pselectin Biomarker Activity (AID 2283026); details: primary human endothelial cells (HUVEC); actives raise or lower the signal
Outline: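 ELISA of surface P-selectin on HUVEC, 24 h after dosing, with parallel SRB staining (0.1% after 10% TCA fixation, 560 nm) for overt cytotoxicity. Activity fitted in both directions relative to DMSO.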

[7] = BSK_4H_SRB: Viability Assessment in the BioMAP Diversity Plus: 4H Assay (AID 2283027); details: primary human endothelial cells (HUVEC);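 note: cells exposed to compound for 24 h before staining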;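 for AC50: curves fitted both ways versus DMSO so AC50 may be loss or gain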
Outline: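 Cytotoxicity readout: sulforhodamine B (0.1%) staining of total protein after 10% TCA fixation, measured at 560 nm in human umbilical vein endothelium at 24 h. DMSO set the baseline; fitting was bidirectional.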

[8] = BSK_BE3C_SRB: Viability Assessment in the BioMAP Diversity Plus: BE3C Assay (AID 2283028); details: primary human bronchial epithelial cells;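 for AC50: fitted both ways so AC50 may mark signal gain or loss versus DMSO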
Outline: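 Cytotoxicity read-out: SRB (0.1%) staining of TCA-fixed (10%) human lung bronchial epithelial cells, absorbance 560 nm, 24 h post-dosing. Curves fitted both directions relative to DMSO.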

[9] = read-out: Thrombomodulin, THBD (gene 7056); experiment: BSK_3C_Thrombomodulin: BioMAP Diversity Plus: 3C Assay for Thrombomodulin Biomarker Activity (AID 2283029); details: primary human endothelial cells (HUVEC); actives raise or lower the signal
Outline: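 ELISA measurement of thrombomodulin on HUVEC surface 24 h after chemical dosing; activity fitted in both directions relative to DMSO vehicle.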

[10] = read-out: Urokinase-type plasminogen activator receptor (uPAR), PLAUR (gene 5329); experiment: BSK_4H_uPAR: BioMAP Diversity Plus: 4H Assay for Urokinase-type plasminogen activator receptor (uPAR) Biomarker Activity (AID 2283030); details: primary human endothelial cells (HUVEC); actives raise or lower the signal
Outline: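 uPAR level read by ELISA on HUVEC cultures (BioMAP 4H) 24 h post-dosing, analyzed for gain or loss relative to DMSO. Parallel SRB staining assessed overt cytotoxicity.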

[11] = read-out: Vascular endothelial growth factor receptor 2 (Homo sapiens) (UniProt P35968); experiment: BSK_4H_VEGFRII: BioMAP Diversity Plus: 4H Assay for Vascular endothelial growth factor receptor 2 (VEGFR2) Biomarker Activity (AID 2283031); details: primary human endothelial cells (HUVEC); actives raise or lower the signal;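 for AC50: cell-surface VEGFR2 protein level quantified by ELISA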
Outline: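 Measured by ELISA after 24 h of compound treatment: VEGFR2 on primary human umbilical vein endothelial cells, fitted in both directions relative to DMSO. Parallel cultures received SRB staining (560 nm) for overt cytotoxicity.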

[12] = read-out: Human Leukocyte Antigen - DR isotype (HLADR), HLA-DRA (gene 3122); experiment: BSK_BE3C_HLADR: BioMAP Diversity Plus: BE3C Assay for Human Leukocyte Antigen - DR isotype (HLADR) Biomarker Activity (AID 2283032); details: primary human bronchial epithelial cells; actives raise or lower the signal
Outline: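 Cell-surface HLA-DR ELISA readout at 24 h after dosing in the BE3C primary human lung bronchial epithelial system; gain or loss of signal against DMSO, with parallel sulforhodamine B staining of total protein for overt cytotoxicity.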

[13] = read-out: Vascular cell adhesion molecule 1 (VCAM1), VCAM1 (gene 7412); experiment: BSK_4H_VCAM1: BioMAP Diversity Plus: 4H Assay for Vascular cell adhesion molecule 1 (VCAM1) Biomarker Activity (AID 2283033); details: primary human endothelial cells (HUVEC); actives raise or lower the signal
Outline: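 VCAM-1 ELISA read 24 h after chemical dosing of HUVEC in the BioMAP 4H system, with gain or loss of signal fitted relative to DMSO. Parallel SRB staining (560 nm) checked overt cytotoxicity.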

[14] = read-out: Interferon-gamma inducible Protein 10 (IP10), CXCL10 (gene 3627); experiment: BSK_BE3C_IP10: BioMAP Diversity Plus: BE3C Assay for Interferon-gamma inducible Protein 10 (IP10) Biomarker Activity (AID 2283034); details: primary human bronchial epithelial cells; actives raise or lower the signal
Outline: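 IP-10 quantified by ELISA in human primary bronchial epithelial cell cultures at 24 hours post-dosing. Gain or loss of signal fitted relative to DMSO; parallel SRB staining assessed overt cytotoxicity.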

[15] = read-out: Monokine induced gamma interferon (MIG), CXCL9 (gene 4283); experiment: BSK_BE3C_MIG: BioMAP Diversity Plus: BE3C Assay for Monokine induced gamma interferon (MIG) Biomarker Activity (AID 2283035); details: primary human bronchial epithelial cells; actives raise or lower the signal
Outline: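 hu bronchial epithelial 1° cells, 24 h cpd; MIG by ELISA; bidirectional fit, DMSO = baseline.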

[16] = read-out: Transforming growth factor beta 1 (TGFb1), TGFB1 (gene 7040); experiment: BSK_BE3C_TGFb1: BioMAP Diversity Plus: BE3C Assay for Transforming growth factor beta 1 (TGFb1) Biomarker Activity (AID 2283036); details: primary human bronchial epithelial cells; actives raise or lower the signal
Outline: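 ELISA readout of TGF-b1 from human lung bronchial epithelial primary cells, taken 24 h post-treatment. Gain or loss of signal fitted relative to DMSO baseline, with parallel SRB staining for overt cytotoxicity.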

[17] = read-out: Plasminogen activator inhibitor-1 (PAI1), SERPINE1 (gene 5054); experiment: BSK_BE3C_PAI1: BioMAP Diversity Plus: BE3C Assay for Plasminogen activator inhibitor-1 (PAI1) Biomarker Activity (AID 2283037); details: primary human bronchial epithelial cells; actives raise or lower the signal
Outline: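 PAI-1 was measured by ELISA in human primary bronchial epithelial cultures 24 h after chemical dosing, with cytotoxicity checked by SRB total-protein staining in parallel cultures. Activity was fitted in both directions relative to DMSO.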

[18] = read-out: urokinase plasminogen activator (uPA), PLAU (gene 5328); experiment: BSK_BE3C_uPA: BioMAP Diversity Plus: BE3C Assay for urokinase plasminogen activator (uPA) Biomarker Activity (AID 2283038); details: primary human bronchial epithelial cells; actives raise or lower the signal
Outline: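 ELISA for uPA on human primary bronchial epithelial cultures 24 h post-treatment, gain or loss against DMSO. Parallel SRB staining (0.1% after 10% TCA fixation, 560 nm) assessed overt cytotoxicity.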

[19] = read-out: Urokinase-type plasminogen activator receptor (uPAR), PLAUR (gene 5329); experiment: BSK_BE3C_uPAR: BioMAP Diversity Plus: BE3C Assay for Urokinase-type plasminogen activator receptor (uPAR) Biomarker Activity (AID 2283039); details: primary human bronchial epithelial cells; actives raise or lower the signal
Outline: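 uPAR levels were measured by ELISA after 24 h compound treatment of primary human bronchial epithelial cells, fitted in both directions relative to DMSO. Parallel SRB staining served as the cytotoxicity read-out.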

[20] = target: human Vitamin D Receptor (VDR), VDR (gene 7421) (UniProt P11473); experiment: ATG_VDR_TRANS: Attagene TRANS-FACTORIAL HepG2 Assay for human Vitamin D Receptor (VDR) (AID 2283022; active = hit-call score of the fitted dose curve at least 0.9, where 1 is the maximum)
Chain of human Vitamin D Receptor (VDR), VDR (gene 7421) (P11473 whole entry, looked up, the tested form may be a part): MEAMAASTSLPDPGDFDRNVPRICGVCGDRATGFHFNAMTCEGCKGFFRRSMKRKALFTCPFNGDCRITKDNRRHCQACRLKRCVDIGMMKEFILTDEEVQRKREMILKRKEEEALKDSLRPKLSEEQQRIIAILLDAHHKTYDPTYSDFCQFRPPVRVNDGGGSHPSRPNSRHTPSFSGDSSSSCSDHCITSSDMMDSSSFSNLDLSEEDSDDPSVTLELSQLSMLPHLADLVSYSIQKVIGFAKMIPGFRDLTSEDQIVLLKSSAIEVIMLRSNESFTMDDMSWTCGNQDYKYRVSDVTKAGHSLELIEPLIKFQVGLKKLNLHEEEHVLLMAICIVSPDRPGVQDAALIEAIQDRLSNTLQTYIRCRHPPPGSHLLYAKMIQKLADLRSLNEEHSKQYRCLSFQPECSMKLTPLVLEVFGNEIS
Outline: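 Transactivation by an exogenous VDR-Gal4 chimera in transiently transfected HepG2 cells was measured as reporter transcript level 24 hours after chemical treatment. RT-PCR products were analysed by capillary electrophoresis and fitted in the positive direction relative to DMSO.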

Measured: AC50

CCOC1Oc2ccc(OS(C)(=O)=O)cc2C1(C)C (stereo unspecified)
active: [3] 24.1 µM | [12] 24 µM | [18] 26.5 µM
inactive: [1] | [2] | [4] | [5] | [6] | [7] | [8] | [9] | [10] | [11] | [13] | [14] | [15] | [16] | [17] | [19]

Oc1ccc(Cl)cc1Cc1ccccc1
active: [1] 33.6 µM [middle of 7 runs] | [2] 36.8 µM [middle of 7 runs] | [3] 24.4 µM [middle of 7 runs] | [4] 32.8 µM [middle of 7 runs] | [5] 37.9 µM and 14.7 µM and 20 µM | [6] 28.2 µM [middle of 7 runs] | [7] 28.1 µM [middle of 7 runs] | [8] 34.7 µM [middle of 5 runs] | [9] 31.8 µM [middle of 5 runs] | [10] 34 µM [middle of 7 runs] | [11] 23.8 µM | [12] 34.7 µM [middle of 7 runs] | [13] 31 µM [middle of 6 runs] | [14] 35.3 µM [middle of 7 runs] | [15] 37.3 µM [middle of 7 runs] | [16] 33.9 µM [middle of 7 runs] | [17] 34.4 µM [middle of 7 runs] | [18] 36.3 µM [middle of 7 runs] | [19] 32.1 µM [middle of 7 runs]
inactive: [9] | [11]

CCN(CC)C(=O)SCc1ccc(Cl)cc1
inactive: [2] | [20] | [3] | [4] | [5] | [6] | [7] | [8] | [9] | [10] | [11] | [12] | [13] | [14] | [15] | [16] | [17] | [18] | [19]

CC(C)N(C(=O)COc1nnc(C(F)(F)F)s1)c1ccc(F)cc1
active: [6] 11.1 µM
inactive: [1] | [2] | [3] | [4] | [5] | [7] | [8] | [9] | [10] | [11] | [12] | [13] | [14] | [15] | [16] | [17] | [18] | [19]

CC[C@H](C)[C@H]1O[C@]2(C=C[C@@H]1C)C[C@@H]1C[C@@H](C/C=C(\C)[C@@H](O[C@H]3C[C@H](OC)[C@@H](O[C@H]4C[C@H](OC)[C@@H](O)[C@H](C)O4)[C@H](C)O3)[C@@H](C)/C=C/C=C3\CO[C@@H]4[C@H](O)C(C)=C[C@@H](C(=O)O1)[C@]34O)O2 (tested in a mixture with another compound)
inactive: [20]
active: [1] 6.07 µM | [2] 12.1 µM | [3] 5.58 µM | [4] 11.1 µM | [5] 3.78 µM | [6] 5.3 µM | [7] 8.22 µM | [8] 4.65 µM | [9] 2.13 µM | [10] 8.93 µM | [11] 5.27 µM | [12] 5.87 µM | [13] 11.6 µM | [14] 5.96 µM | [16] 20 µM | [17] 5.51 µM | [18] 5.41 µM | [19] 6.13 µM

CC1(c2ccc(Oc3ccccc3)cc2)OC(=O)N(Nc2ccccc2)C1=O (stereo unspecified)
inactive: [4] | [9] | [12] | [15] | [16] | [17] | [18] | [19]
active: [1] 24 µM | [2] 32.3 µM | [3] 28.5 µM | [5] 16.3 µM | [6] 31.7 µM | [7] 20 µM | [8] 27.5 µM | [10] 16.1 µM | [11] 20 µM | [13] 15.3 µM | [14] 15 µM

— PubChem BioAssay (EPA / NIEHS)
